# Laboratory results taken from the supplement of paper PMC10849652.
# Of roughly 7,900 targets only a part is listed; those with a hit were picked by preference. About 0.6% of all pairs of compound and target were hits. A number with no mark means an inactive call.
# Compound: CC[C@H](C)[C@@H](C(=O)N[C@@H]([C@@H](C)O)C(=O)N[C@@H](CC(C)C)C(=O)[C@]1(CO1)C)NC(=O)[C@H]([C@@H](C)CC)N(C)C(=O)C [epoxomicin]
# Test: log2 fold change, soluble protein after heating vs DMSO (PISA); higher = thermal stabilisation; K562 cells, 10 uM, 30 min; active = over 0.2 and 3.5 SD of the protein, either way, in both replicates (recomputed)
# Outline: (§1)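 Thermal stability values are relative to control samples and come from duplicates. They are expressed as log2 fold changes. For measurement, K562 cells (2×10^6 cells/mL) received 10 μM compound for 30 min, and aliquots were heated for 3 min over 48°C-58°C, pooled, and extracted at 4°C in PBS with 0.5% NP-40. Soluble protein, the supernatant after 21,000xg for 90 min, was quantified by TMTpro 16plex LC-MS/MS with equalised channel sums.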
# Chain of UniProt Q969G3 (Q969G3 whole entry, looked up): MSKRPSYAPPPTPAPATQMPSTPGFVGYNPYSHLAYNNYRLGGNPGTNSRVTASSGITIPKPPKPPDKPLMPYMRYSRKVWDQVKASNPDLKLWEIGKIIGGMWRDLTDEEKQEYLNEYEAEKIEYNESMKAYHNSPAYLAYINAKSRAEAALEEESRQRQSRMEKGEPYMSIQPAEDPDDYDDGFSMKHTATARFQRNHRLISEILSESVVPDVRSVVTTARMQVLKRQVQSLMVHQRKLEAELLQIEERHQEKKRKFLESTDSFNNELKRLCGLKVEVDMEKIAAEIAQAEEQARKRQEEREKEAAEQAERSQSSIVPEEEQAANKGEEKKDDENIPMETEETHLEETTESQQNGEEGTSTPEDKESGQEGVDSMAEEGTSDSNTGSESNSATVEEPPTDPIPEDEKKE
# Chain of UniProt Q9NVC3 (Q9NVC3 whole entry, looked up): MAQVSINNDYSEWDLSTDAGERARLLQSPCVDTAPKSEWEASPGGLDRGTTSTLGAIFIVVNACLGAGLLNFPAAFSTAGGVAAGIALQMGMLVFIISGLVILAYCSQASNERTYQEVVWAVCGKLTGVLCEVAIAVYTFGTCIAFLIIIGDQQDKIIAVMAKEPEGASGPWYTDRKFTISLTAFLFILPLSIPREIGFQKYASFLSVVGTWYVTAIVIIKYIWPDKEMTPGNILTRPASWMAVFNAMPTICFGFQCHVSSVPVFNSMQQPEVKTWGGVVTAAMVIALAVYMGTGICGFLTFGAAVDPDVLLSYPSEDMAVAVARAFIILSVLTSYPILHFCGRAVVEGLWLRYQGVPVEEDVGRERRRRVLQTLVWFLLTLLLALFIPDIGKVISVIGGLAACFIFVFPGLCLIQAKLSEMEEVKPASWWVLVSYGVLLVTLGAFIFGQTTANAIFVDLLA
# Chain of UniProt Q9BZD2 (Q9BZD2 whole entry, looked up): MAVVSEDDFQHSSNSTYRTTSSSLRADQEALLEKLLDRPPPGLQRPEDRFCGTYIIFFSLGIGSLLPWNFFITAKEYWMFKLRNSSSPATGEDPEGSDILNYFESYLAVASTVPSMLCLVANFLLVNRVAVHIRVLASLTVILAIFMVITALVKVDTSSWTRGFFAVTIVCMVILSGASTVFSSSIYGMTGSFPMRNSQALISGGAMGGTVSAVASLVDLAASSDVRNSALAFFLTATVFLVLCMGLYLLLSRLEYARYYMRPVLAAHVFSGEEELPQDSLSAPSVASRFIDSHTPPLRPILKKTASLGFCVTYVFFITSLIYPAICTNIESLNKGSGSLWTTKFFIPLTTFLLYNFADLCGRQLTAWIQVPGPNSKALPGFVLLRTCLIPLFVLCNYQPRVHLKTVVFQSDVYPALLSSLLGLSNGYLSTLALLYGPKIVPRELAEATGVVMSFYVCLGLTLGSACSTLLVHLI
# Chain of UniProt Q8TC07 (Q8TC07 whole entry, looked up): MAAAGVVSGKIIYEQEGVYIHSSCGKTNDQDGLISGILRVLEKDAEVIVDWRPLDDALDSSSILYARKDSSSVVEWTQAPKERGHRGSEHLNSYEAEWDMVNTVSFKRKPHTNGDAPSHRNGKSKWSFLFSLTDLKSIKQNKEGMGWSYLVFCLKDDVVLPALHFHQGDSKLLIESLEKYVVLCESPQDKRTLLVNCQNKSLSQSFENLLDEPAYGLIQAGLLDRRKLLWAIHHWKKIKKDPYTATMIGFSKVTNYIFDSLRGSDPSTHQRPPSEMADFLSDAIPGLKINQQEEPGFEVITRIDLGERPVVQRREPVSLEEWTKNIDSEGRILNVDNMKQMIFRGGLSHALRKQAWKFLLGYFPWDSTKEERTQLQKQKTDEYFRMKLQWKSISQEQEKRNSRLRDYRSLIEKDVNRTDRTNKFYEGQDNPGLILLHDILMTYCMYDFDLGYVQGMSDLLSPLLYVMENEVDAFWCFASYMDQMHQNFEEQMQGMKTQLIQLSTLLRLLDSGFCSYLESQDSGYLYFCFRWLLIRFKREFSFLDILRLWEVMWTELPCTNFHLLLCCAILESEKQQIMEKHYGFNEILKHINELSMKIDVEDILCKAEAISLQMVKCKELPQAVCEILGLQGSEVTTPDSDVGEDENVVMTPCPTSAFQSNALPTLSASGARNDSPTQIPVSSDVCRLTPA
# Chain of UniProt Q8N5G0 (Q8N5G0 whole entry, looked up): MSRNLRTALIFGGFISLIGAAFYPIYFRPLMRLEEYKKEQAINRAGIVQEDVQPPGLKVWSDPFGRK
# Chain of UniProt P08579 (P08579 whole entry, looked up): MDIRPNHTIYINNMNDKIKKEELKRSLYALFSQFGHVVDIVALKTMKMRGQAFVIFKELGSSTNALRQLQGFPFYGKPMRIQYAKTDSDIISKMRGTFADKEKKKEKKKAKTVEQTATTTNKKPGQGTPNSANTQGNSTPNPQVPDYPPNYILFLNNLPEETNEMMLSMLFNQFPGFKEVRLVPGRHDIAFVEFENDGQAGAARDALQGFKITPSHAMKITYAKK
# Chain of UniProt Q9UHD2 (Q9UHD2 whole entry, looked up): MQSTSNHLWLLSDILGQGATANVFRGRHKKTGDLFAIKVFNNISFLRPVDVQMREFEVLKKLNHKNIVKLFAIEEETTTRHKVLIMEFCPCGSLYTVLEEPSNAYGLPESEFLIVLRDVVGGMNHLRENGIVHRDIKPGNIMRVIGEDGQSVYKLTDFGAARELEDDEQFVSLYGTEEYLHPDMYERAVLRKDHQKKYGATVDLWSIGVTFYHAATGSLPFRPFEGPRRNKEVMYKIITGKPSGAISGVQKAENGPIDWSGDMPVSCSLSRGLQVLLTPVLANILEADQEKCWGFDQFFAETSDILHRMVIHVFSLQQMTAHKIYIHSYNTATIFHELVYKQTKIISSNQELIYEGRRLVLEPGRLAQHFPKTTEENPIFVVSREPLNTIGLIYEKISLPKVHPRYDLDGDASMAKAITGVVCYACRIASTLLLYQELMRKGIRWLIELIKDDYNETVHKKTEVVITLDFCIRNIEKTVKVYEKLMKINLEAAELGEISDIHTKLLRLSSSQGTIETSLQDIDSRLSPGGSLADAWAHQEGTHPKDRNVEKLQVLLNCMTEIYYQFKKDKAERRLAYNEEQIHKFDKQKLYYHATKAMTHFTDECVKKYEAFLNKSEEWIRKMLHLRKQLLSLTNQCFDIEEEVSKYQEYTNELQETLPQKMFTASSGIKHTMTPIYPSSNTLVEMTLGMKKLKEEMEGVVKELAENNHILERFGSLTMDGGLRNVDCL
# Chain of UniProt O95772 (O95772 whole entry, looked up): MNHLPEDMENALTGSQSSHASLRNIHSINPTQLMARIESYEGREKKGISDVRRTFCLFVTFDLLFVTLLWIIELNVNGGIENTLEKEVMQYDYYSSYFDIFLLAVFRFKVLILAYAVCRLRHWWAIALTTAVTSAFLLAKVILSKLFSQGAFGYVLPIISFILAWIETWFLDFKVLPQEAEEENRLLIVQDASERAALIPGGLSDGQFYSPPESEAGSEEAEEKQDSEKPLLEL
# Chain of UniProt Q8NEF9 (Q8NEF9 whole entry, looked up): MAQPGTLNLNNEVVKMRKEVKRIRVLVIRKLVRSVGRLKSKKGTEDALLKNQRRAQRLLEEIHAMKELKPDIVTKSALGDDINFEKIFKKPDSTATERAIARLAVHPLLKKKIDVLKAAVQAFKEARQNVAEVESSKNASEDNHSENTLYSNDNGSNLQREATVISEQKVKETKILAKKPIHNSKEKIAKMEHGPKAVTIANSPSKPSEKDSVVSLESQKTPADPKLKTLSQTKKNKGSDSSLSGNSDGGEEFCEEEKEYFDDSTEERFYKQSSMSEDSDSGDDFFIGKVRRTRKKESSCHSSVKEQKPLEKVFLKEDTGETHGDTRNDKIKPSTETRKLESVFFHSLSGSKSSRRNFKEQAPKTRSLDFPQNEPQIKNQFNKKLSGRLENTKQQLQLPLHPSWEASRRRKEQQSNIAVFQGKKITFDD
# Chain of UniProt P55061 (P55061 whole entry, looked up): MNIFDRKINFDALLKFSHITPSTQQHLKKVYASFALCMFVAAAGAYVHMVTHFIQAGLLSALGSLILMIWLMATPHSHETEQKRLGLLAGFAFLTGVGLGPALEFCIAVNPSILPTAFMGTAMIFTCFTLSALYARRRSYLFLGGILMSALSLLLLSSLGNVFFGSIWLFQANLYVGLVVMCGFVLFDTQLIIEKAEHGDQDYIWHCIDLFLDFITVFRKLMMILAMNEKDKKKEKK
# Chain of UniProt Q96BZ9 (Q96BZ9 whole entry, looked up): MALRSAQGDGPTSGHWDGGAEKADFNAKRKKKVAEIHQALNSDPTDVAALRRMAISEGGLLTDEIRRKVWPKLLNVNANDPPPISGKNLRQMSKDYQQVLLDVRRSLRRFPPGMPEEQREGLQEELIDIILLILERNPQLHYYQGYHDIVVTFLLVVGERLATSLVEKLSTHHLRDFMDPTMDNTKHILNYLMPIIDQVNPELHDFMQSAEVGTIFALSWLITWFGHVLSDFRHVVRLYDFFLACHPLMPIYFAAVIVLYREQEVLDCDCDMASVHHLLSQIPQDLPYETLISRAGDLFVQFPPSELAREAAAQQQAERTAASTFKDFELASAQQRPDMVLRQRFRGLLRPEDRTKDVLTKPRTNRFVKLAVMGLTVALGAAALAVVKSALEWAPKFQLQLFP
# Chain of UniProt Q9P289 (Q9P289 whole entry, looked up): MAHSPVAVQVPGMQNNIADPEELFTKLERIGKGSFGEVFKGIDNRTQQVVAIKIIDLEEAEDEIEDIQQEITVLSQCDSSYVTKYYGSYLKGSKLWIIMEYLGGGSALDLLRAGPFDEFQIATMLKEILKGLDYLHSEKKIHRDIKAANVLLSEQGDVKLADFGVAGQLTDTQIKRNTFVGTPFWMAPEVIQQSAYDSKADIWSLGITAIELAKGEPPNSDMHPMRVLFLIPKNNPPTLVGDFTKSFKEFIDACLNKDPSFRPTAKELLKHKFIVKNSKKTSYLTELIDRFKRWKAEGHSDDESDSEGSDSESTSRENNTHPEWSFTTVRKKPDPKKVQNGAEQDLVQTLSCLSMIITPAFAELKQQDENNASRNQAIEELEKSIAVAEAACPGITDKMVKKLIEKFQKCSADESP
# Chain of UniProt Q9BYN0 (Q9BYN0 whole entry, looked up): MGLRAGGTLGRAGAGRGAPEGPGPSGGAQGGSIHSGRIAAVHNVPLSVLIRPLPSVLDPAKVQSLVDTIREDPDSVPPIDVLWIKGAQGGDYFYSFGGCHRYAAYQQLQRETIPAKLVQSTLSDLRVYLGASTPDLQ
row,Target,log2 fold change
1,TBK1 (UniProt Q9UHD2),0.019
2,TANGO6 (UniProt Q9C0B7),0.035
3,SLC38A7 (UniProt Q9NVC3),0.078
4,SRXN1 (UniProt Q9BYN0),0.069
5,SLC29A3 (UniProt Q9BZD2),-0.048
6,SMARCE1 (UniProt Q969G3),-0.033
7,SRC isoform 2 (UniProt P12931),-0.16
8,SRFBP1 (UniProt Q8NEF9),-0.047
9,TBC1D15 isoform 3 (UniProt Q8TC07),0.004
10,SPPL2B (UniProt Q8TCT7),-0.076
11,SMIM20 isoform 2 (UniProt Q8N5G0),0.483 (active)
12,SRSF9 (UniProt Q13242),-0.421
13,SLC35F6 (UniProt Q8N357),0.021
14,TBC1D20 isoform 3 (UniProt Q96BZ9),0.068
15,TEX264 (UniProt Q9Y6I9),0
16,SPCS2 (UniProt Q15005),0.091
17,TJP1 (UniProt Q07157),0.007
18,SNRPB2 (UniProt P08579),-0.05
19,STK26 (UniProt Q9P289),0.084
20,SP100 isoform 4 (UniProt P23497),-0.006
21,STARD3NL (UniProt O95772),-0.085
22,SNX5 (UniProt Q9Y5X3),0.05
23,TMBIM6 isoform 2 (UniProt P55061),0.25
24,TARS2 (UniProt Q9BW92),0.02
25,SPTBN1 (UniProt Q01082),-0.024
26,SLC35A1 (UniProt P78382),0.018
27,SLC38A2 (UniProt Q96QD8),-0.078
28,TAOK2 (UniProt Q9UL54),-0.01
29,SUN1 isoform 9 (UniProt O94901),-0.021
30,TBP (UniProt P20226),-0.332

# Compound: CCn1c(C(=O)N(C2CC2)C2CC2)cc2c3c(ncn3C)c(Nc3cc(C)n(C)n3)nc21
# Test: as above
# Outline: as §1
row,Target,log2 fold change
1,SYNE2 isoform 2 (UniProt Q8WXH0),-0.181
2,TBK1 (UniProt Q9UHD2),0.002
3,TANGO6 (UniProt Q9C0B7),-0.165
4,SLC38A7 (UniProt Q9NVC3),-0.018
5,TENT5C (UniProt Q5VWP2),0.085
6,SLC29A3 (UniProt Q9BZD2),0.047
7,SMARCE1 (UniProt Q969G3),-0.071
8,SRC isoform 2 (UniProt P12931),-0.101
9,SRFBP1 (UniProt Q8NEF9),-0.088
10,SLC39A11 (UniProt Q8N1S5),0
11,TBC1D15 isoform 3 (UniProt Q8TC07),-0.081
12,TM7SF3 (UniProt Q9NS93),-0.006
13,SPPL2B (UniProt Q8TCT7),-0.004
14,SMIM20 isoform 2 (UniProt Q8N5G0),0.038
15,SRSF9 (UniProt Q13242),0.097
16,SLC35F6 (UniProt Q8N357),0.11

row,Target,log2 fold change
1,TBC1D20 isoform 3 (UniProt Q96BZ9),-0.111
2,TEX264 (UniProt Q9Y6I9),-0.201
3,SPCS2 (UniProt Q15005),-0.067
4,TJP1 (UniProt Q07157),-0.023
5,TACC2 (UniProt O95359),0.012
6,SSBP4 (UniProt Q9BWG4),-0.116
7,SNRPB2 (UniProt P08579),0.025
8,STK26 (UniProt Q9P289),-0.003
9,SP100 isoform 4 (UniProt P23497),0.023
10,STARD3NL (UniProt O95772),0.007
11,SNX5 (UniProt Q9Y5X3),-0.026
12,TMBIM6 isoform 2 (UniProt P55061),-0.055
13,TARS2 (UniProt Q9BW92),0.009
14,SPTBN1 (UniProt Q01082),-0.048
15,SLC35A1 (UniProt P78382),-0.002
